From ChEMBL document CHEMBL1961873, “Compounds: GSK PKIS; Assays: Nanosyn kinase panel” (2012)

How the values were obtained:
[1] = target: Sphingosine kinase 1 (Homo sapiens) (UniProt Q9NYA1); conditions: at 1 µM;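 note: mean SPHK1 inhibition value reported from the GSK PKIS kinase panel screen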
[2] = target: T1, Sphingosine kinase 2 (Homo sapiens) (UniProt Q9NRA0); conditions: at 0.1 µM
T1 sequence (whole entry): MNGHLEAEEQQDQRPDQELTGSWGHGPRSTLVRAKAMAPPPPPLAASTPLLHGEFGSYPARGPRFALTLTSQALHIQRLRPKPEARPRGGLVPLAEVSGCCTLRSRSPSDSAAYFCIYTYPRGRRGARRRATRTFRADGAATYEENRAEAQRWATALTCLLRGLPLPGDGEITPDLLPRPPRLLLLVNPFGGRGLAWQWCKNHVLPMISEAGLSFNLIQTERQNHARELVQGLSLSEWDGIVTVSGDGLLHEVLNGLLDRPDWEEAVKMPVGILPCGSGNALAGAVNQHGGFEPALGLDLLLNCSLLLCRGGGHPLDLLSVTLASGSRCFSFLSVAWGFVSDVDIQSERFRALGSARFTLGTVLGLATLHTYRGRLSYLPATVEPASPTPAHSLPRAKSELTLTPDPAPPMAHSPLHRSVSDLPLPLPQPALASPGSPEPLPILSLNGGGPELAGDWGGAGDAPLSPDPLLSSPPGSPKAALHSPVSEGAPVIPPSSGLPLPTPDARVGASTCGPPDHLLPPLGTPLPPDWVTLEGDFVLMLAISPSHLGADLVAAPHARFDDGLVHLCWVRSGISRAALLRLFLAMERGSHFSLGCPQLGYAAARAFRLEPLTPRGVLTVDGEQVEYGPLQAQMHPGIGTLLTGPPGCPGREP

[3] = target: T1, Sphingosine kinase 2 (Homo sapiens); conditions: at 1 µM
[4] = target: Casein kinase II subunit alpha (Homo sapiens) (UniProt P68400); conditions: at 0.1 µM
Chain of Casein kinase II subunit alpha (Homo sapiens) (P68400 whole entry, looked up): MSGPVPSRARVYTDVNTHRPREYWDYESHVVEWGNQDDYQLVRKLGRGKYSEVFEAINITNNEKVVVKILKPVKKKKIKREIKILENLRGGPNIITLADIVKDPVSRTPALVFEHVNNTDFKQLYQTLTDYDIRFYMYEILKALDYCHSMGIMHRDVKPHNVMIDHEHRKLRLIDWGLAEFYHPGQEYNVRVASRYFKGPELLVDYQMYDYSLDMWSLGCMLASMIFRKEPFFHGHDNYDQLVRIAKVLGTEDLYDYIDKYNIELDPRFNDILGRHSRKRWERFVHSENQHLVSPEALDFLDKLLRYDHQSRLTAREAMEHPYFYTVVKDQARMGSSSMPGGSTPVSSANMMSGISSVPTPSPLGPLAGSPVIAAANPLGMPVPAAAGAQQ

[5] = target: Casein kinase II subunit alpha (Homo sapiens) (UniProt P68400); conditions: at 1 µM
[6] = target: T2, Inhibitor of nuclear factor kappa-B kinase subunit alpha (Homo sapiens) (UniProt O15111); conditions: at 1 µM;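 note: mean inhibition of IKKA, from the GSK PKIS data set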
T2 sequence (whole entry): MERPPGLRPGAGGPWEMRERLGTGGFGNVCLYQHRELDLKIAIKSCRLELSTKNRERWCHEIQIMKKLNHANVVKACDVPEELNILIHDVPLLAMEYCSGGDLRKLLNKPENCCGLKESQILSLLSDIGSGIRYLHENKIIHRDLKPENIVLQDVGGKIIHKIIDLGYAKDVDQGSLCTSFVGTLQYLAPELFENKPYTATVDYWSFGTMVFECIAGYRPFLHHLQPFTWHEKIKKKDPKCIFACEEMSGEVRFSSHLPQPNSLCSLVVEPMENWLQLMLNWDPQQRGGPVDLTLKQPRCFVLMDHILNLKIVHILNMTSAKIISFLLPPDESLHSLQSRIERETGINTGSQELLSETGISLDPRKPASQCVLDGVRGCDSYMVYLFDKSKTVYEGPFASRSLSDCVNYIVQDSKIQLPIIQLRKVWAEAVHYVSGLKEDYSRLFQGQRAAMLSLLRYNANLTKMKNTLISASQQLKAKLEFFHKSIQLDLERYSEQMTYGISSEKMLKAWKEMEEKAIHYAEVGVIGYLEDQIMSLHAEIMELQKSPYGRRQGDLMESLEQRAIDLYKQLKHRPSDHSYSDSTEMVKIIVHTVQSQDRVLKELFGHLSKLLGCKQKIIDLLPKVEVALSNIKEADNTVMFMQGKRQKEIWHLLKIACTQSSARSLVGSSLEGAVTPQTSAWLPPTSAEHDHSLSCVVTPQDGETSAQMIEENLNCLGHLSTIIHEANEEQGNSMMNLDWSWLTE

[7] = target: T3, Inhibitor of nuclear factor kappa-B kinase subunit beta (Homo sapiens) (UniProt O14920); conditions: at 0.1 µM
T3 sequence (whole entry): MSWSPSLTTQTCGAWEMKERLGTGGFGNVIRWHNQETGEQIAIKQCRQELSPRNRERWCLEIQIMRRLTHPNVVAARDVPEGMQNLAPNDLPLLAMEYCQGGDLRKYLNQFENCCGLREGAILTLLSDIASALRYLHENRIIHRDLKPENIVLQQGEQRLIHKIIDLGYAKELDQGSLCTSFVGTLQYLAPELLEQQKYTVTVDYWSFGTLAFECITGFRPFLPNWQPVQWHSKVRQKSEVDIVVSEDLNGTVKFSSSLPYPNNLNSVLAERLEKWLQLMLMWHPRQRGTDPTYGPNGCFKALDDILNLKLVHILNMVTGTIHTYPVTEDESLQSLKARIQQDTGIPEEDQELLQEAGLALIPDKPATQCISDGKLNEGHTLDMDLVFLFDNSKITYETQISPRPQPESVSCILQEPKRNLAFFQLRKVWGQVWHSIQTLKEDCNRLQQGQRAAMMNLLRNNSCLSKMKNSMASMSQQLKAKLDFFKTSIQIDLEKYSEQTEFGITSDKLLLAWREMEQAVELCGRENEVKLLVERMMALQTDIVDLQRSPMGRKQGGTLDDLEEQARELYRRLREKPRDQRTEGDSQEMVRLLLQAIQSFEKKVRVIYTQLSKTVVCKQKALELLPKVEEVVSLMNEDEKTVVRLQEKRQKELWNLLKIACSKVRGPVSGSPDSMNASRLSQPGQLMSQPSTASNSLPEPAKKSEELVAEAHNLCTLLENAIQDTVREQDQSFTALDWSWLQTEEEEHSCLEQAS

[8] = target: T3, Inhibitor of nuclear factor kappa-B kinase subunit beta (Homo sapiens); conditions: at 1 µM
[9] = target: T4, Inhibitor of nuclear factor kappa-B kinase subunit epsilon (Homo sapiens) (UniProt Q14164); conditions: at 0.1 µM;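 note: mean inhibition of IKKε reported, from the GSK PKIS dataset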
T4 sequence (whole entry): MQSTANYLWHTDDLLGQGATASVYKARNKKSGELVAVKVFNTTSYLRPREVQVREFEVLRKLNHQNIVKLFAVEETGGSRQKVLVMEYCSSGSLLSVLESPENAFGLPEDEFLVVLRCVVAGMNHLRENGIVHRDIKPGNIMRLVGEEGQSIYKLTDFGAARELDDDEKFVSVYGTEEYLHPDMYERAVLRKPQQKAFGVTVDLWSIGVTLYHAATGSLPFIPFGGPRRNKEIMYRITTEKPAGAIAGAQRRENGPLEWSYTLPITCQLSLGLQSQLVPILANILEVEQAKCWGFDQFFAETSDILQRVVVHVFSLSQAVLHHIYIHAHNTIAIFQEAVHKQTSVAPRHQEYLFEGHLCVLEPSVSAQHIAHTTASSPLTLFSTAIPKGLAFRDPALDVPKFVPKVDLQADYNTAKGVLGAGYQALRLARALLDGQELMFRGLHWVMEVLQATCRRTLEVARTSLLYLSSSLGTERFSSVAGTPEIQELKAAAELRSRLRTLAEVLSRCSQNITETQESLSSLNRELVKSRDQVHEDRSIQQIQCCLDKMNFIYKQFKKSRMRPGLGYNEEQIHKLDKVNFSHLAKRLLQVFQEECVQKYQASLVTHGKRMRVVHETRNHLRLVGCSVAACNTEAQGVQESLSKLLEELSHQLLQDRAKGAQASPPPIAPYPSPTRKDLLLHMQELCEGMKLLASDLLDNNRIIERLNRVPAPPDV

[10] = target: T5, Serine/threonine-protein kinase Nek1 (Homo sapiens) (UniProt Q96PY6); conditions: at 0.1 µM
T5 sequence (whole entry): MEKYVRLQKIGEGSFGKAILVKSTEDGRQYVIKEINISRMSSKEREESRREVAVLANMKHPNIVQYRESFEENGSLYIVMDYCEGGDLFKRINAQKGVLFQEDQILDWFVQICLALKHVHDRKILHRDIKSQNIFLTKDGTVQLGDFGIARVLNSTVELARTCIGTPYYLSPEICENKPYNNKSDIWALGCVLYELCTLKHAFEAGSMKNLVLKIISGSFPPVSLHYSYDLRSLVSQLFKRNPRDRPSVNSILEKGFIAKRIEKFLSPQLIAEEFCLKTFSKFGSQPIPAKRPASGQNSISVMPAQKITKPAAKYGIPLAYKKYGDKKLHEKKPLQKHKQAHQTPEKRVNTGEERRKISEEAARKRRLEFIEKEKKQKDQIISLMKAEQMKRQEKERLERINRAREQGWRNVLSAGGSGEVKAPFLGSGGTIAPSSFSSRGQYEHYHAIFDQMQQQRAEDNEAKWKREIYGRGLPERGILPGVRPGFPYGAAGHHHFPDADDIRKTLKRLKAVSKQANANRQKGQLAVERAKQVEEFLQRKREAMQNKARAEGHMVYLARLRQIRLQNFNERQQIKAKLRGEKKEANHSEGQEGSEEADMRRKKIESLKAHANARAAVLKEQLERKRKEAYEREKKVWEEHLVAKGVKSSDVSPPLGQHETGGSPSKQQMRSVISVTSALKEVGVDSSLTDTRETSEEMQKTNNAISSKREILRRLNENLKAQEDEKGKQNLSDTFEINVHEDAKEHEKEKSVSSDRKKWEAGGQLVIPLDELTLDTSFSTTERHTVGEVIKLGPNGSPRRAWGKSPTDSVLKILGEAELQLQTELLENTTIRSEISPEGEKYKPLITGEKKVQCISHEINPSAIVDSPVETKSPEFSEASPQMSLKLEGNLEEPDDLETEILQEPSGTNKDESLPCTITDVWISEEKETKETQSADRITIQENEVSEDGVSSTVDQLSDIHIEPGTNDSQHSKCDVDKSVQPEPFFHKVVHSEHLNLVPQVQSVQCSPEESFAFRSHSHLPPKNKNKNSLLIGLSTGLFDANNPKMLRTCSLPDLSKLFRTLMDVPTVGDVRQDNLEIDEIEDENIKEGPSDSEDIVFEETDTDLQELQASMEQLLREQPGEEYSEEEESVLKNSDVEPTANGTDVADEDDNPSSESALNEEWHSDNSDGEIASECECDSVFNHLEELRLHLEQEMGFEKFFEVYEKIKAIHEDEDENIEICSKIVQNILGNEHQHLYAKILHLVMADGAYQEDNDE

[11] = target: T5, Serine/threonine-protein kinase Nek1 (Homo sapiens); conditions: at 1 µM
[12] = target: T6, Serine/threonine-protein kinase Nek2 (Homo sapiens) (UniProt P51955); conditions: at 0.1 µM
T6 sequence (whole entry): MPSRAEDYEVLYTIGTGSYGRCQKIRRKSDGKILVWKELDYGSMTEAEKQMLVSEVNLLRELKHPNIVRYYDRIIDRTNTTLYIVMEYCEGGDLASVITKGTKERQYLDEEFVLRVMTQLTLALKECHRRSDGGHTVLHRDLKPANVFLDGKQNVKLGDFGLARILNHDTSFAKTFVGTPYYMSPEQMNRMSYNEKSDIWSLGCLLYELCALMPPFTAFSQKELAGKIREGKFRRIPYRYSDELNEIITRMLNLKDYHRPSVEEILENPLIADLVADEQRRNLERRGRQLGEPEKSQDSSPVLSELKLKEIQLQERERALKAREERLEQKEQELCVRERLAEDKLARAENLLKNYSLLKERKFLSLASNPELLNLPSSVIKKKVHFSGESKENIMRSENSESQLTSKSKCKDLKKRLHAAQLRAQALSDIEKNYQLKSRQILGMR

[13] = target: T6, Serine/threonine-protein kinase Nek2 (Homo sapiens); conditions: at 1 µM
[14] = target: Serine/threonine-protein kinase Nek6 (Homo sapiens) (UniProt Q9HC98); conditions: at 0.1 µM
Chain of Serine/threonine-protein kinase Nek6 (Homo sapiens) (Q9HC98 whole entry): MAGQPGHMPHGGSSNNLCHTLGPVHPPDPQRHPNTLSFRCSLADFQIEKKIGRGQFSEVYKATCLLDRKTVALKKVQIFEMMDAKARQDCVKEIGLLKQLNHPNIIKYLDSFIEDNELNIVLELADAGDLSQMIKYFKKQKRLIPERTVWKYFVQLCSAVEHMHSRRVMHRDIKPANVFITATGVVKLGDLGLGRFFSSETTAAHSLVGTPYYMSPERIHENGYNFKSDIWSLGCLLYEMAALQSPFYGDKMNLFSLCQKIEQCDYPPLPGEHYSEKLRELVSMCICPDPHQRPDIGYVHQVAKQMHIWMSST

[15] = target: Serine/threonine-protein kinase Nek6 (Homo sapiens) (UniProt Q9HC98); conditions: at 1 µM
[16] = target: Serine/threonine-protein kinase Nek7 (Homo sapiens) (UniProt Q8TDX7); conditions: at 0.1 µM
Chain of Serine/threonine-protein kinase Nek7 (Homo sapiens) (Q8TDX7 whole entry, looked up): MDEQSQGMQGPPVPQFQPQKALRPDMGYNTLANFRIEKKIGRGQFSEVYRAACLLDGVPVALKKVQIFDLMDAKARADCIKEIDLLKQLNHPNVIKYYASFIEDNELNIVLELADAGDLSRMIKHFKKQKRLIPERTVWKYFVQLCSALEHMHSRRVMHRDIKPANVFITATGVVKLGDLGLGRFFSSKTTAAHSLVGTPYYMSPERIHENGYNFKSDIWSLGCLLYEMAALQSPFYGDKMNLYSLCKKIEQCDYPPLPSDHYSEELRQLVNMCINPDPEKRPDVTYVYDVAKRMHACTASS

[17] = target: Serine/threonine-protein kinase Nek7 (Homo sapiens) (UniProt Q8TDX7); conditions: at 1 µM
[18] = target: T7, Serine/threonine-protein kinase Nek9 (Homo sapiens) (UniProt Q8TD19); conditions: at 0.1 µM;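 note: reported value is the mean percent inhibition of NEK9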
T7 sequence (whole entry): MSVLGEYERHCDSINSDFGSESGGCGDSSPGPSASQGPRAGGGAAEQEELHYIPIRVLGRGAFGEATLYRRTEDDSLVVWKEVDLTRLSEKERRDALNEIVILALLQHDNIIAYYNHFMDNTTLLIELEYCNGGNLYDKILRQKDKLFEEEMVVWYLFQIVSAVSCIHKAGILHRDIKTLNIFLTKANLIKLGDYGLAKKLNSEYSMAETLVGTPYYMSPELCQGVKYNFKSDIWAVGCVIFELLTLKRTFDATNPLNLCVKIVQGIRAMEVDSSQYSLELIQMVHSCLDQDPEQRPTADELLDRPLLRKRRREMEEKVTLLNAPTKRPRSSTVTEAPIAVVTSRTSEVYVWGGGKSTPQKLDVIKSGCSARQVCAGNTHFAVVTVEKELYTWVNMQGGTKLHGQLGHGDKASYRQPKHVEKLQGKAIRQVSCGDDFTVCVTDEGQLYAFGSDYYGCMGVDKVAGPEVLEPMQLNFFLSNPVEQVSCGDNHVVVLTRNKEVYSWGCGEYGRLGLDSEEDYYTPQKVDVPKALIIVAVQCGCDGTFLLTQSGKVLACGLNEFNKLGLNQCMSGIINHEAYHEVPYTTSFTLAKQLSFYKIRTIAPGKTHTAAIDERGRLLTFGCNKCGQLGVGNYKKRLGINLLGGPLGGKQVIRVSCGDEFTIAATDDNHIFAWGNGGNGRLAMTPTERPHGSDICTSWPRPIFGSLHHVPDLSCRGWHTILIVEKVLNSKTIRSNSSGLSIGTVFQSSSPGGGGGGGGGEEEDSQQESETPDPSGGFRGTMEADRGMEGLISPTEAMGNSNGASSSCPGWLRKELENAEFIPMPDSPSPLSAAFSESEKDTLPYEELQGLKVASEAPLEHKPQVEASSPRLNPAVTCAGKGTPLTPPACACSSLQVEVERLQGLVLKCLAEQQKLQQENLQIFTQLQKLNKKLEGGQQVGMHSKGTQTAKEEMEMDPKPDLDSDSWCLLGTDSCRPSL

Chain of Sphingosine kinase 1 (Homo sapiens) (Q9NYA1 whole entry): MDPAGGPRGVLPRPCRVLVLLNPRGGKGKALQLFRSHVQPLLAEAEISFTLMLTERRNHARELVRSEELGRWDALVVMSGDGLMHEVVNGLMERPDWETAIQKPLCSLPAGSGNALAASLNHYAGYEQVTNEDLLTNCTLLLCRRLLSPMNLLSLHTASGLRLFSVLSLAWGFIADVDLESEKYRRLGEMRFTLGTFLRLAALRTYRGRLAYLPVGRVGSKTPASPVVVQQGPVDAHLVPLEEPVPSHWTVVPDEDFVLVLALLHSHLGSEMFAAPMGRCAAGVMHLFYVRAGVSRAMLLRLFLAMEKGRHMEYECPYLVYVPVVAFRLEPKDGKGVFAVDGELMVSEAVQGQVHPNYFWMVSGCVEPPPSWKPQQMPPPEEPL

For Fc1ccc(-c2ncn(CCCN3CCOCC3)c2-c2ccncc2)cc1, the inhibition [1] was -2.07%, the inhibition [2] was -0.81% and the inhibition [3] was -0.25%. For the same compound, the inhibition [4] was -2.49%, the inhibition [5] was -6% and the inhibition [6] was -8.87%. It also gave an inhibition [7] of 7.22%, an inhibition [8] of 3.34% and an inhibition [9] of 4.58%. It also gave an inhibition [10] of 0.93%, an inhibition [11] of 0.52% and an inhibition [12] of -0.45%. The inhibition [13] was -0.45%, the inhibition [14] was 1.11% and the inhibition [15] was -0.51%. For the same compound, the inhibition [16] was 2.31%, the inhibition [17] was 1.74% and the inhibition [18] was 0.56%.
